TDP1 cell noCPT: qHTS for Inhibitors of human tyrosyl-DNA phosphodiesterase 1 (TDP1): qHTS in cells in absence of CPT; DT40 Tdp1-/- hTDP1 cells, no CPT, ATP luminescence, 48 h; Potency, µM (top dose mostly 46.2 µM), for inactives: at the top dose activity change, negative = growth inhibition, most hits filed as inhibitors; 420,000 tested, 15% active; further: potency means the concentration at half of the fitted maximal effect; nearly all actives have a fitted effect of over 55% in size
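Growth of hTDP1-complemented DT40 Tdp1-knockout cells is measured by ATP luminescence after at least 48 hr compound exposure at 37 °C, with DMSO substituting for the 20 nM CPT used in the parallel screen.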
HT1080 IDH1KD tx: kills HT-1080 cells with IDH1 knockdown | HT-1080 IDH1 knockdown viability, ATP luminescence, 48 h | Potency, µM (series often up to 46.1 µM), for inactives: top-dose activity, negative = toxicity, hits mostly cytotoxic | 360,000 tested, 2% active;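 further: potency means the concentration at half of the fitted maximal effect; 0% = DMSO wells and -100% = cell-free medium wells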
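CellTiter-Glo luminescence after 48 h compound exposure at 37 degrees C of IDH1-knockdown HT-1080 cells in 5% FBS RPMI. %Activity scaled between DMSO wells and cell-free media wells, with curves fitted and assigned curve classes.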
DT40 TDP1 CPT: DT40-hTDP1 cell growth loss with CPT. chicken DT40 Tdp1-/-;hTDP1 cells + 20 nM CPT, ATP luminescence, 48 h. Potency, µM (doses to about 46.2 µM), without a hit: top-dose activity change, negative = growth inhibition, most hits filed as inhibitors. 420,000 tested, 12% active. AID 686979; further: potency means the concentration at half of the fitted maximal effect; nearly all actives have a fitted effect of over 55% in size
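Cell growth measured by CellTiter-Glo luminescence after a minimum 48 h, 37 C compound exposure with 20 nM CPT in Tdp1-knockout DT40 cells stably expressing hTDP1, seeded 400/well; qHTS titration format.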
HT1080NT lethal: kills 2HG-producing HT-1080-NT fibrosarcoma cells; HT-1080-NT fibrosarcoma viability, CellTiter-Glo ATP luminescence, 48 h; Potency, µM (highest dose often 46.1 µM), inactives show at the top dose activity, negative = less viability, actives largely listed as cytotoxic; 360,000 tested, 1.6% active;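 further: NT is the 2HG producing partner of a matched IDH1 knockdown line; potency means the concentration at half of the fitted maximal effect; 0% = DMSO-treated cells and -100% = media-only wells without cells; nearly all actives have a fitted effect of over 55% in size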
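750 cells/well, RPMI + 5% FBS; 2 h settle, compound pin-transfer, 48 h at 37 degrees C. CellTiter-Glo 10 min RT, luminescence. Normalized to DMSO and media-only wells.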
12-LOX inh: blocks human arachidonate 12S-lipoxygenase; P18054; purified 12hLO, xylenol orange hydroperoxide absorbance; Potency, µM (highest dose often 108 µM), without a hit: top-dose activity change, negative = inhibition, hits mostly inhibitors; 580,000 tested, 1.1% active; AID 1671190; further: potency means the concentration at half of the fitted maximal effect
Target sequence (P18054 whole entry, looked up): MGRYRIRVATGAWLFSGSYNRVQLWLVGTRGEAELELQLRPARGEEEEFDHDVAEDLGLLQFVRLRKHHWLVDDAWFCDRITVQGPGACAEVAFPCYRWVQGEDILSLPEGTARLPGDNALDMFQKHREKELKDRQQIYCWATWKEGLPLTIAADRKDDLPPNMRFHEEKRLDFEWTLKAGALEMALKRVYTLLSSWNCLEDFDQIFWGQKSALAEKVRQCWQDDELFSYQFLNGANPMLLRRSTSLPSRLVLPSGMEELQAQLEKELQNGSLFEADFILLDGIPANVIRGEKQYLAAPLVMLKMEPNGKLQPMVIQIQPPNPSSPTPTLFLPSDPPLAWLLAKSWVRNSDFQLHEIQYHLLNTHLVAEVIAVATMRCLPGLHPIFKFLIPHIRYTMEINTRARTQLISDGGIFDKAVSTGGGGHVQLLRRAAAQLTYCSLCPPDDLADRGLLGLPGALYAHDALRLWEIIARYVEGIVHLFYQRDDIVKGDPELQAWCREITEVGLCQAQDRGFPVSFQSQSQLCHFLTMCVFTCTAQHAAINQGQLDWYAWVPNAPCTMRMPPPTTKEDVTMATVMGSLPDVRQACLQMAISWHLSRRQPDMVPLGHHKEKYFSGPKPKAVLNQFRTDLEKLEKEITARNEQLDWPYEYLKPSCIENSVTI
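Purified human 12hLO (150 nM final) in 25 mM Hepes, 0.01% Triton X-100, pH 7.0 was preincubated 15 min at room temperature with compound. Then 40 uM arachidonic acid was added, 30 min. Hydroperoxide was read by Fe-XO absorbance ratio 573/405 nm.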
IL1B secr inh: blocks inflammasome-driven IL-1 beta release. THP-1 LPS/ATP IL-1B secretion, AlphaLISA, 16 h; stronger effect = lower value. activity change, % at 57.5 µM. 360,000 tested, 4.7% active. AID 743279; in the data active means activity change below about -50%; inconclusive means mostly about -30% to -49%
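THP-1 cells pretreated 1 hr with compounds (up to 57.5 uM final), then stimulated with LPS (250 ng/mL final) plus ATP (1.25 mM final); secreted IL-1B measured by AlphaLISA after 16 hr, decreased signal indicating inhibition.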
The depositor's hits bear a star; u = inconclusive; x = not tested or not shown; ! = repeats disagree; [ ] = remark or other dose. Only a selection was taken, and hits are over-represented in it overall. Unless noted, the call rests on the fitted dose curve; in most records, active means well fitted curve in the direction sought with a large enough effect; inconclusive means small, poorly fitted or top-dose-only effect, or another doubt; inactive means no such curve, though single readings can be large; an effect the other way counts as inactive or inconclusive. Unless noted, on the % scale 0 is the no-effect control and ±100 the full control effect.

SMILES	TDP1 cell noCPT	HT1080 IDH1KD tx	DT40 TDP1 CPT	HT1080NT lethal	12-LOX inh	IL1B secr inh
O=[N+]([O-])c1cnccc1-n1nnc2ccccc21	18.4µM*	u	16.4µM*	u	0.6%	-115.7*
Cc1ccc(-c2ocnc2C(=O)Nc2ccccc2NC(=O)c2ccccn2)cc1	u	u	20.6µM*	u	3.5%	u
COc1ccccc1-c1nc(Nc2ccncc2)c2ccccc2n1	u	x	u	x	28.2µM*	x
CC(C)CNC(=O)CSc1ncnc2ccccc12	x	x	x	x	17.9%	x
CCOC(=O)/C(C#N)=C/c1cn(CCOc2ccc(OC)cc2)c2ccccc12	u	-2.9%	14.6µM*	-6.2%	-15.2%	13.8
CCCC[C@H](CC(=O)c1ccccc1)[C@@H](OC(C)=O)C(=O)Oc1c(C(C)C)cccc1C(C)C	u	8.9%	13µM*	11.9%	u	16.5
Cc1cc(C)c2cc(CN(CCO)C(=O)Nc3ccc(F)cc3)c(=O)[nH]c2c1	-10.5%	2.3%	-27.3%	-2.9%	0.0%	x
Cc1ccc(C)c(-n2c(-c3csc(C)c3)n[nH]c2=S)c1	-16.7%	10µM*	-36.4%	u	u	-1.5
O=C(CCn1c(=O)oc2cc(Cl)ccc21)Nc1ccc(-c2nnc3n2CCCCC3)cc1	x	x	x	x	-50.1%	x
CCOC(=O)C1CCN(CC(=O)Nc2ccc(OC)c(Cl)c2)CC1	-2.8%	14.8%	-1.7%	-1.1%	-16.4%	-0.2
CC(C(=O)NC1CCCCC1)N1CCN(Cc2ccc(C(F)(F)F)cc2)CC1 (stereo unspecified)	x	x	x	x	13.6%	x
CCCN1CCC(=O)N(CCSc2ccccc2)CC1	u	2.0%	u	-24.2%	-2.9%	14.8
O=C(NCc1ccc(F)cc1)c1cc(Sc2ccc(F)cc2F)nc2ccccc12	u	x	16.4µM*	x	-23.0%	x
N#Cc1c(N2CCCC(O)C2)nc(N)c2c(N)nc3c(c12)CC(=O)N3C12CC3CC(CC(C3)C1)C2 (stereo unspecified)	18.4µM*	-14.1%	16.4µM*	-15.8%	-6.4%	8.8
COc1ccc(CC(=O)N2CCc3cc(OC)c(OC)cc3C2COc2ccc3c(C)cc(=O)oc3c2)cc1OC (stereo unspecified)	-3.4%	x	2.4%	x	-25.8%	x
COc1cc(NC(=O)c2ccc(-c3nc(COc4ccccc4)c(C)o3)cc2)cc(OC)c1	10.3µM*	x	9.2µM*	x	-6.5%	x
CCOc1ccccc1NC(=O)CN1C=C(C(=O)OC)C(C)=NS1(=O)=O	x	x	x	x	1.4%	x
CC(C)Cn1cnc2c(Sc3c([N+](=O)[O-])ncn3C)nc(N)nc21	u	-11.7%	u	-8.0%	u	-101.4*
Cc1cc(Cl)ccc1NNC(=O)c1c(C)noc1C	-22.3%	-27.9%	-1.0%	-25.1%	31.6µM*	-3.2
Cc1cccc(NS(=O)(=O)c2cc(C(=O)OC(C)C(=O)NCc3ccc4c(c3)OCO4)ccc2C)c1 (stereo unspecified)	16.4µM*	-14.6%	18.4µM*	-11.0%	9.6%	0.0
Cc1ccc(N2CCN(C(C(=O)O)c3cn(CC(=O)O)c4ccccc34)CC2)c(C)c1 (stereo unspecified)	x	x	x	x	-22.5%	x
COC(=O)c1ccccc1NC(=O)N1CCN(CCc2ccncc2)CC1	x	x	x	x	14.5%	x
COCCNC(=O)Cn1cc2c(n1)-c1c(oc(C(=O)N3CCCC3)c1C)CC2	-1.9%	x	-22.6%	x	0.0%	x
CCOc1ccc(C2C=C(c3ccc(C)cc3)Nc3nnnn32)cc1 (stereo unspecified)	11.6µM*	13µM*	9.2µM*	u	-20.5%	-18.9

Bioassay records: PubChem, National Center for Advancing Translational Sciences (NCATS)
